Sampled rows, rich in hits. Any-hit rate of the full collection: about 4.1%.
A1 inh: inhibitors of the anti-apoptotic protein A1, read as caspase activation; actives 0.066% (n = 330,000); AID 2462; MEF A1-2A-BIM cells, Caspase-Glo 3/7 luminescence, 3 h; percent of clofoctol response, vehicle zero; caspase activation, % (no concentration beside the values);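 active = over half of replicate activation scores above 10%, or exactly half above 10 with the replicate mean above 10; inconclusive = replicate mean below 10 yet half the replicates above 10; inactive = over half of replicates below 10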
CSC inhib: blocks cancer stem cells; actives 1.1% (n = 300,000); inhibition, % at 7.5 µM; AID 2717; cancer stem cell-like cells viability, luminescence; in the data active = inhibition above about 75%; inconclusive = no clear call, values can overlap the other calls; tested in HMLE shEcad cells
aSyn UTR inh: MLPCN primary screen, SNCA 5' untranslated region; alpha-synuclein 5'UTR reporter, inhibitor activity; inhibition, % (tested at 7.5 µM); actives 0.82% (n = 300,000); AID 1813; in the data active = inhibition above about 60%; inconclusive = no clear call, values can overlap the other calls;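 also: H4 neuroglioblastoma cells stably carrying SNCA 5'UTR luciferase fusion; 0% = DMSO wells and 100% = positive control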
Mdm2-MdmX inh: inhibitors of human Mdm2/MdmX interaction. O15151+Q00987. SaOS-2 split-luciferase Mdm2/MdmX complementation, luminescence. inhibition, % at 8 µM. actives 3% (n = 330,000). AID 485346;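 active = inhibition of at least 50% at 8 µM in the primary screen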
Beta cell apopt: beta cell apoptosis inhibition; actives 0.8% (n = 300,000); INS-1E cytokine-induced death, ATP luminescence, 48 h; percent of positive-control rescue, neutral wells zero; protection from apoptosis, % (no concentration beside the values);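 active = Every replicate reaches about 75%, or at least half do and their mean reaches it too, limit read from the data; inconclusive = At least half of replicates reach the limit but their mean does not; inactive = Under half of replicates reach the limit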;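 also: 0% = cytokine-treated negative control wells and 100% = positive control rescue; higher means more ATP so stronger rescue from cytokine killing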
Mdm2-MdmX conf: confirmation of human Mdm2/MdmX interaction inhibitors | shares compounds with Mdm2-MdmX inh | Mdm2-MdmX binding, luminescent assay | inhibition, % at 8 µM | actives 55% (n = 10,000) | AID 489028; in the data active = inhibition above about 40%
Full FLuc ctr: counter-screen for Mdm2/MdmX inhibitors: full-length luciferase. shares compounds with Mdm2-MdmX inh. SaOS-2 full-length luciferase counterscreen, luminescence. inhibition, % at 8 µM. actives 77% (n = 6,200);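 active = mean inhibition at 8 µM reaching about 37%, which flags the compound as non-specific, limit read from the data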;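 also: p53-null SaOS-2 cells with luciferase driven by a doxycycline-inducible promoter; compound on cells about two nights before reading with doxycycline added after day one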
Numbers without * were called inactive; ? = inconclusive; . = not tested or not shown.

SMILES	A1 inh	CSC inhib	aSyn UTR inh	Mdm2-MdmX inh	Beta cell apopt	Mdm2-MdmX conf	Full FLuc ctr
CN(C)c1ccc(-c2nn3c(-c4ccccc4Cl)nnc3s2)cc1	0	59	82*	53*	6	66*	65*
COc1ccc(Oc2nc(-c3ccccn3)ncc2OC)cc1	1	-11	2	16	3	.	.
CC(C)Oc1ccccc1C1NC(=O)CCC1[N+](=O)[O-] (stereo not given)	1	6	-15	-14	-3	.	.
COc1ccc(OC)c(Nc2ncnc3ccc(Br)cc23)c1	0	5	18	51*	-2	35	.
Cc1cccc(-c2cc3nc(C)cc(NCCCn4ccnc4)n3n2)c1	-1	3	3	17	5	.	.
COc1ccccc1C(=O)Nc1nc2ccccc2s1	-8	105*	109*	93*	46	90*	32
COc1ccc(NC(=O)c2nnn(CC(=O)Nc3ccc4c(c3)OCO4)c2N)c(OC)c1	0	1	-39	52*	-7	-16	.
Cc1ccc(-c2cc(-c3ccccc3Cl)c(C#N)c(N)n2)o1	1	0	18	31	-1	.	.
O=C1N[C@@H](Cc2ccccc2)C(=O)N2[C@@H]3N(S(=O)(=O)c4ccccc4)c4ccccc4[C@]3(Br)C[C@@H]12	2	-21	-7	-18	.	.	.
CC1CC(C)CN(C(=O)Nc2ccccc2F)C1 (stereo not given)	0	-13	-1	-11	-2	.	.
Cc1cccc(CSC(Nc2ccc(F)cc2)=C(C#N)C#N)c1	-2	-26	32	94*	106*	89*	50*
Cc1cc(Br)ccc1NC(=O)CNC(=O)CNc1cccc([N+](=O)[O-])c1	0	.	.	34	2	.	.
COc1ccc(-c2cc(-c3cccs3)c(C#N)c(SCC(=O)NCc3ccco3)n2)cc1	0	-8	.	56*	-2	70*	52*
COCCNC(=O)CCC1CCN(Cc2cccc(Oc3ccccc3)c2)CC1	-6	3	4	19	-1	.	.
COc1ccc(CN(CCC(c2ccc(F)cc2)C2CCOC(C)(C)C2)C(=O)c2ccco2)cc1 (stereo not given)	0	27	6	76*	-4	53*	131*
CC(=O)OCC1O[C@@H](O[C@@H]2C[C@H]3C(C)(C)[C@H](OC(C)=O)CC[C@]3(C)[C@H]3CC[C@]45C[C@]4(CC[C@H]5[C@@H](C)C[C@@H](O)[C@H](O)C(C)(C)O)[C@@]32C)[C@H](O)[C@@H](O)[C@@H]1O (stereo not given in full)	?	102*	32	93*	111*	13	.
COc1ccc(OC)c(C2=Nn3c(nnc3C3CCCCC3)SC2)c1	0	-16	25	23	17	.	.
O=C(Nc1nc2ccccc2n1CCN1CCOCC1)c1cn(-c2ccccc2)nc1-c1ccccc1	0	57	83*	51*	65	22	.
Cc1ccc(S(=O)(=O)Nc2cccc3cccnc23)c([N+](=O)[O-])c1	0	-4	71*	100*	-3	75*	54*
Cc1cc(C)cc(OCC(=O)NNC(=O)c2ccccn2)c1	0	23	.	50*	0	32	.
COc1ccc(NC(=O)/C(=C\c2cc(OC)c(OC)cc2[N+](=O)[O-])NC(=O)c2ccccc2)cc1	-1	.	-14	52*	-1	-11	.
O=C(Nc1cc(S(=O)(=O)N2CCOCC2)ccc1O)c1ccc(NS(=O)(=O)c2ccc(Cl)s2)cc1	0	-3	29	1	-7	.	.
O=c1c2cccnc2[nH]c(=S)n1CCCN1CCN(c2ccccc2F)CC1	0	-2	32	33	3	.	.
Cn1c(=O)oc2cc(S(=O)(=O)N3CCCC(C(=O)NC4CCCc5ccccc54)C3)ccc21 (stereo not given)	1	-13	63*	76*	-2	70*	54*
O=C1c2ccccc2C(=O)c2c(Nc3ccc(CCO)cc3)ccc(O)c21	-1	88*	10	72*	22	35	33
CCOc1ccc(C(=O)Nc2ccc3[nH]ncc3c2)cc1	-9	-2	-34	-12	3	.	.
CCC(=O)Nc1cccc(-c2cc3ccccc3oc2=O)c1	-1	.	-58	14	-1	.	.
C/C(=N\NC(=O)c1ccccc1OCc1ccc(F)cc1)c1ccccn1	-2	31	.	93*	94*	53*	45*
